Screening data as filed in PubChem.
ST2 IL33 inh: IL1RL1 inhibition; AlphaLISA ST2-Fc/biotin-IL-33 interaction, 1 h; inhibition, % for hits at 17 µM; hit rate 2.3% among 78,000; AID 1259354; in the data active = inhibition above about 30%
Target sequence (Q01638 whole entry, looked up): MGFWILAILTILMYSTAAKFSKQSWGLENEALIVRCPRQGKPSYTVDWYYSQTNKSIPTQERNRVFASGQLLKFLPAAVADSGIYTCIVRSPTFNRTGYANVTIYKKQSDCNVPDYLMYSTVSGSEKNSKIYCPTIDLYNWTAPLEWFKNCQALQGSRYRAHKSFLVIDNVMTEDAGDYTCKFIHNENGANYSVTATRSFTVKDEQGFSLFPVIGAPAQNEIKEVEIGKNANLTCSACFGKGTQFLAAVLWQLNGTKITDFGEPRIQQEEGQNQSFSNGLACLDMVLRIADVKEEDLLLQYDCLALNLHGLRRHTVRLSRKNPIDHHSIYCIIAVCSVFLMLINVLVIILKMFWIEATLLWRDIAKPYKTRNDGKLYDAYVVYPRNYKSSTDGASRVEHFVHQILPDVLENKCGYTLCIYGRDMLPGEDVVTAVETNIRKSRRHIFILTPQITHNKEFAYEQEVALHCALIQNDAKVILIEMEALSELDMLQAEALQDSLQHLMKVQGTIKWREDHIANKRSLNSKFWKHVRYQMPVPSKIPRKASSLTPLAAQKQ
* hit, by the source's call; i = inactive; ! = repeats disagree. This is one part of a sample in which hits are shown more often than they occur.

SMILES | ST2 IL33 inh
CCN1C(=O)N(CCN(C)C)C(=O)C12CCN(Cc1ccc(SC)cc1)CC2 | 51.0%*
Cc1ccc(S(=O)(=O)NCCCO)cc1 | i
O=C(NCc1ccc(F)cc1)c1ccc2c(c1)N(Cc1ccc(F)cc1)C(=O)CS2=O (centres undefined) | i
CSc1cccc(NC(=O)c2cc3ccccn3n2)c1 | i
Cc1ccc(S(=O)(=O)N2CCSC2c2cccc([N+](=O)[O-])c2)c(C)c1 (centres undefined) | i
CC(C)N1CCC[C@H]1c1nc(-c2ccc(-n3ccnc3)nc2)no1 | 35.0%*
CCC(C)c1ccc(NC(=O)c2ccccc2[N+](=O)[O-])cc1 (centres undefined) | i
CN1C[C@@H](NS(=O)(=O)c2ccc(C#N)cc2)C[C@H]1c1nc(-c2ccccc2)no1 | 51.0%*
CC(C)SCCn1nc(C2CCCNC2)n(-c2ccccc2)c1=O (centres undefined) | i
CCN(CC)c1ccc(CNc2ccc3c(c2)ncn3CC)cc1 | 52.0%*!
CC(C)Oc1ccc(NC(=O)c2ccc([N+](=O)[O-])cc2Cl)cc1 | i
CCCC(=O)NCCCc1nc2ccccc2n1CC(C)C | i
Cc1nc(C)c(CN2CCC(Cn3cc(C4CC4)nn3)CC2)nc1C | i
CC(C)(C)c1ccc(Cn2ncc3ccccc3c2=O)cc1 | i
CC(=O)Nc1ccc(/C=C2/SC(=Nc3ccccc3)NC2=O)cc1 | 31.0%*
c1ccc(CN(Cc2cnc3nccn3c2)Cc2nccs2)cc1 | i
COc1cc(OC)cc(N2C(=O)CC(Sc3ncn[nH]3)C2=O)c1 (centres undefined) | i
Cc1ccccc1NC1CC(C)Nc2c(C)cccc21 (centres undefined) | 39.0%*
COc1cccc(-c2nc(CN(C)C3CCCc4ccccc43)c(C)o2)c1OC (centres undefined) | i
COc1ccc(F)c(-c2ccc(CNC(C)=O)cn2)c1 | i
CN(C)c1ccc(/C=C(\C#N)c2nc(-c3ccc(Br)cc3)cs2)cc1 | 53.0%*
CN1C[C@@H](NC(=O)c2ccccc2)C[C@H]1c1nc(-c2ccc(F)cc2)no1 | i
CC1CCc2c(sc(NC(=O)c3ccc(Br)o3)c2C(N)=O)C1 (centres undefined) | i
Cc1noc(C)c1S(=O)(=O)N1CCN(c2cc(-c3cccc(F)c3)ncn2)CC1 | i
Cc1nc(Cc2ccc(-n3ccnc3-c3nccn3C)cc2)n[nH]1 | i
SMILES | ST2 IL33 inh
O=C(c1cc(C2CC2)[nH]n1)N1CCC(C(O)c2cccs2)CC1 (centres undefined) | i
COc1cccc(N2C(=O)NC3CC2(C)Oc2ccccc23)c1 (centres undefined) | i
COCCN(CC1CCCN(C2Cc3ccccc3C2)C1)C(=O)Cn1nc2ccccc2n1 (centres undefined) | i
O=C(C1CCCO1)N1CCN(Cc2ccc3c(c2)OCO3)CC1 (centres undefined) | i
Cc1nc2ccccc2c2c1C(=O)N(c1cccc(Cl)c1)C2=O | i
Cc1oc(-c2ccc(Cl)cc2)nc1CSCC(=O)N1CCCCCC1 | i
CCN(CCNS(=O)(=O)c1ccc2c(c1)c(=O)n(C)c(=O)n2C)c1ccccc1 | i
CCCOc1ccc(C(=O)N2CCOCC2)cc1OC | i
CCc1ccc2oc(=O)cc(CN(C)C(COC)c3ccccn3)c2c1 (centres undefined) | i
Cc1ccc(C(=O)Nc2cc(-c3nc4ncccc4o3)ccc2C)cc1C | i
CCOc1cc(CN2CCCN(C)CC2)ccc1OC | i
CN(C)C(=O)C12CC3(C)CC(C)(CC(C)(C3)C1)C2 | i
CCC(C)CC(C)CC(CO)CC(C)/C=C(C)/C=C(/CC(C)C(=O)O)C(=O)O (centres undefined) | i
CSc1ccc(CN(C)C2CCN(C)CC2)cc1 | i
Cc1ccccc1NC(=O)C1C2CCCCC21 (centres undefined) | i
Cc1c(C(=O)O)sc2nc(SC/C=C/c3ccccc3)[nH]c(=O)c12 | i
CCCCn1c(=N)n(CCOc2ccc(C)cc2)c2ccccc21 | i
Cc1ccc(Nc2cc(C)nc(Nc3ccc(NC(=O)c4ccc(Br)o4)cc3)n2)cc1 | i
COc1cccc(NC(=O)N[C@H]2CCN3C(=O)[C@@H](Cc4ccccc4)NC(=O)[C@H]23)c1 | i
COC(=O)C1=C(NC(=O)c2ccc(Cl)cc2)CCS1 | i
CCc1cccc(CC)c1NC(=O)CN1C(=O)C2C3CCC(C3)C2C1=O (centres undefined) | i
COc1ccccc1CN(C(=O)c1ccc(CO)cc1)C1CC1 | i
O=C(Nc1nc2ccccc2s1)c1cccc2ccccc12 | i
O=C(Nc1cccc([N+](=O)[O-])c1)c1cc(I)ccc1Cl | i
O=C(CC1CCCCC1)Nc1ccccn1 | i
SMILES | ST2 IL33 inh
O=C(Cn1c(-c2cncs2)nc2ccccc21)Nc1ccccc1 | i
CCn1c(C2CCN(C(=O)CCCn3cncn3)CC2)nn(C)c1=O | i
Cc1[nH]n(-c2ccc(Cl)cc2)c(=O)c1C=Nc1cccc(Nc2ccccc2)c1 | 30.0%*
CC(C)CCNC(=O)c1ccc(Br)o1 | i
c1ccc(COc2ccc(CN3CCN(c4ncccn4)CC3)cc2)cc1 | i
COc1cccc(C(=O)NCC2CCCN(C3CCSCC3)C2)c1OC (centres undefined) | i
CCOc1cc(/C=C2/NC(=O)NC2=O)c(Br)cc1O | i
CC1CC(=O)N(CC(=O)NCc2ccco2)c2ccccc2S1 (centres undefined) | i
O=C(CSc1c2c(nc3ccc(Cl)cc13)CCCC2)NC1CC1 | i
O=C(c1ccccc1)c1ccc(/C=C/c2ccccn2)cc1 | 55.0%*
Oc1oc(-c2ccc(Cl)cc2)nc1C=Nc1cc(Cl)ccc1Cl | i
COc1ccccc1NS(=O)(=O)c1cc([N+](=O)[O-])ccc1C | i
OCCNc1ncnc2oc(-c3ccccc3)c(-c3ccccc3)c12 | 35.0%*
O=C(Nc1ccccc1Cl)c1cc2ccccc2oc1=O | i
CC(C)(C)CC(=O)Nc1ccc([N+](=O)[O-])cc1 | i
CCSc1nc2c(c(=O)n1-c1ccc(C)cc1)SCC2 | 33.0%*!
O=C(NC1CCCC1)c1cc(=O)[nH]c2ccc(S(=O)(=O)N3CCCC3)cc12 | i
Cn1c(=O)c2c(nc(NCc3cccnc3)n2Cc2cccc3ccccc23)n(C)c1=O | 30.0%*
Clc1ccc(-c2cn3ccccc3n2)cc1 | i
CC(NC(=O)c1ccc(Cl)cc1)c1ccccc1 (centres undefined) | i
O=C(Nn1cnnc1)c1ccccc1Cl | 56.0%*
O[C@H]1CN[C@H](c2nc(-c3ccc4c(c3)OCO4)no2)C1 | i
